In PubChem BioAssay AID720536 (National Center for Advancing Translational Sciences (NCATS), 2013):
In all, about 1,600 compounds went through this assay and about 650 (41%) were called active. Roughly 39% stayed inconclusive and do not appear here. Calls come from the whole dose curve; as a rule, active = well fitted inhibition curve with a large enough effect; inconclusive = small, poorly fitted or top-dose-only effect; inactive = no such curve, though single readings can be large or run the other way. The set was probably picked from earlier hits. The full list was thinned out, with actives kept by preference.

Assay: qHTS for Inhibitors of TGF-b: CCL64 Cells Orthogonal Assay for Cherry Picks; note: nearly all actives have a fitted effect of over 65% in size
Conditions: CCL64 CAGA-GFP reporter, TGF-b stimulated, GFP fluorescence, 18 h; series mostly up to 46.1 µM
Excerpt: TGF-b is a main component in the TGF-b signaling pathway which plays diverse roles in cellular and development pathways. TGF-b is the mediated by the transcription factors Smads. Although the Smad-dependent pathway is the primary canonical TGF-b signaling node, TGF-b1 can also activate alternative signaling pathways, including those involving MAPK (ERK, JNK and p38). This interaction may mediate or enhance Smad-dependent responses, or can exert Smad-independent effects. The complexity of this signaling cascade allows the TGF-b superfamily to perform unique, overlapping or redundant functions. We believe that targeting the TGF-beta pathway at the Smad-transcription factor level may eliminate the consequences of disrupting the entire pathway and offer specificity without affecting other signaling pathways. Smad3 is the primary transducer of TGF-b's signals and Smad3 regulates many functions attributed to TGF-b signaling. We hypothesize that Smad3 inhibitors will selectively eliminate Smad3-specific TGF-beta signals without undesired off-target effects. We aim to identify Smad3-small molecule antagonists using a quantitative high throughput screening (qHTS) approach. A high-throughput assay was developed to screen the NIH Molecular Libraries Small Molecule Repository (MLSMR). This is a cell based assay, where TGF-b is tagged with GFP. This orthogonal assay was run using CCL64 cells (as opposed to HepG2); activity was desired in this assay as this indicated the hits identified from the screen are not a cell-based artifact. MH087449NIH Chemical Genomics Center [NCGC] NIH Molecular Libraries Probe Centers Network [MLPCN] MLPCN Grant: MH087449 Assay Submitter (PI): Sushil Rane, National Institute of Diabetes and Kidney Diseases
Suspensions of trypsinized CCL64 CAGA-GFP cells were dispensed into white, tissue culture-treated, solid 1536-well plates at 5uL/well (1000 cells/well final concentration) in DMEM medium supplemented with 1% FBS. Plates were incubated at 37 degrees C for 2 hours, after which 23 nL of compounds or DMSO were delivered to each well using a pin tool. One uL of recombinant TGF-beta in DMEM (1% FBS) was then dispensed (500 pg/mL final concentration), and plates were incubated at 37 degrees C for 18 hours. The plates were measured on an Acumen eX3 Explorer plate reader for GFP fluorescence (ex488/em500-530). GFP values were calculated by determining the mean GFP fluorescence of individual cells, and compiling these values for each well to determine a total well GFP signal. The %Activity was determined from the corrected fluorescence values. A titration of the known TGF-B inhibitor SB431542 was included to monitor plate performance, while unstimulated […] (-TGF-B) control wells were used to normalize %Activity of identified inhibitors; unstimulated wells corresponded to 100%Activity (full inhibition), while stimulated cell controls (+DMSO) were used to normalize 0%Activity (no inhibition). Concentration-response curves were fitted to the signals arising from the resulting fluorescence. The concentration-effect curves were then classified based on curve quality (r2), response magnitude and degree of measured activity, and compounds were subsequently categorized based on their curve class.
Potency is the fitted concentration of half-maximal effect.

Row | Structure (SMILES) | Potency
1 | CC[C@H]1CN2CCc3cc(OC)c(OC)cc3[C@@H]2C[C@@H]1C[C@H]1NCCc2cc(OC)c(OC)cc21 | 0.116 µM (active)
2 | O=Cc1cn(Cc2ccc(F)cc2Cl)c2ccccc12 | inactive
3 | CCC(C)(O)C(=O)OC1C(=O)OC2CC3C(C)=CC(=O)C(O)C3(C)C3C4(O)OCC23C1C(C)C4O (stereo not given) | 0.231 µM (active)
4 | O=c1c2ccccc2nc(/C=C/c2ccc(F)cc2)n1-c1ccccc1O | 18.4 µM (active)
5 | COC(=O)C1=C(c2cc3ccccc3o2)C[C@@H]2CC[C@H]1N2C(=O)NC1CCCCC1 | 14.6 µM (active)
